SMN2 splice enh: increases expression of the SMN2 splice variant | HEK293 SMN2-luciferase splicing reporter, luminescence, 30-36 h | Potency, µM (series often up to 46.1 µM), for the others: at the highest dose activity change, positive = activation, usual class: activators | hit rate 2.8% among 210,000 | AID 1458; note: % of control where 0% means no effect; nearly all actives have a fitted effect of over 55% in size
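qHTS luciferase splicing reporter: luminescence rises when SMN2 exon 7 is included in transfected HEK293 cells. Compound exposure lasted 30-36 h at 37C, with 4.5 mM final sodium butyrate as control, followed by a ONE-Glo read.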
NPC1 promoter act: activates the NPC1 promoter; Huh7 NPC1 promoter luciferase reporter, 24 h; Potency, µM (doses to about 9.22 µM), without a hit: at the highest dose activation, actives largely listed as activators; hit rate 2.4% among 320,000; AID 485313; note: % of control where 0% means no effect; nearly all actives have a fitted effect of over 60% in size
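Huh7 cells stably carrying NPC1 promoter–luciferase, plated in Opti-MEM with 10% FBS for 2 h, were exposed to compound in DMSO for 24 h at 37 °C; luciferase reagent was added for 10 min and luminescence read.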
FLuc modulator: inhibits or activates purified firefly luciferase, miR-21 counter-screen; hit rate 6.9% among 360,000; P08659; AID 588342; purified FLuc, Km substrates, luminescence inhibition; Potency, µM (highest dose often 57.5 µM), without a hit: at the highest dose activity change, negative = inhibition, hits mostly inhibitors;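 note: plate controls were vehicle for no effect and reference inhibitor for full effect; nearly all actives have a fitted effect of over 55% in size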
Target sequence (P08659 whole entry, looked up): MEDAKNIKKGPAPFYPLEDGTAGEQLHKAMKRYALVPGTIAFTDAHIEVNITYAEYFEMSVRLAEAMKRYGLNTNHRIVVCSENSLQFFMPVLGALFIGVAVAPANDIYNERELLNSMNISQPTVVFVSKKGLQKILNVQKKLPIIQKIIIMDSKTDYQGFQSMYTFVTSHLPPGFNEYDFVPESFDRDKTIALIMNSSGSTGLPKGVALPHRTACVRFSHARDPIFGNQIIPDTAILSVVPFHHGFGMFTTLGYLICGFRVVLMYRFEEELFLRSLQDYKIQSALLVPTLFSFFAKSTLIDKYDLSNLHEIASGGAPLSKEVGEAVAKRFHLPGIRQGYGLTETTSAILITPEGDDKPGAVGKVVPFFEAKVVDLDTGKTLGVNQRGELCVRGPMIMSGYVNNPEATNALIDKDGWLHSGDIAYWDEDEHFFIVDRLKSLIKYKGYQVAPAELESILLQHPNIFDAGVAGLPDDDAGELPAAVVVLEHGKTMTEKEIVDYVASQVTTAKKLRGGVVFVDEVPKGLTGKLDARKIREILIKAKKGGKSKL
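Purified P. pyralis luciferase (10nM final) with 10uM D-luciferin and 10uM ATP (Km levels) in 50mM Tris acetate pH 7.5, 10mM Mg acetate, 0.01% Tween-20, 0.05% BSA; qHTS 6-point titration, ~60 µM downward; luminescence read.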
ELG1 repair inh: inhibitors of ELG1-dependent DNA repair in HEK293T cells | HEK293T ELG1-luciferase reporter, luminescence, 16 h; DNA damage induced by 5-fluorouridine | Potency, µM (titrated, usually from 46.1 µM), inactives show at the highest dose activity change, negative = inhibition, hits mostly inhibitors | hit rate 2.3% among 330,000 | AID 504467; note: % is set by controls: 0 for no effect and ±100 for the full control effect; nearly all actives have a fitted effect of over 55% in size
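DMSO vehicle served as the neutral condition. Each well held 2,000 cells given 5-fluorouridine plus compound; after 16 hr at 37 °C/5% CO2, ONE-Glo was added and luciferase measured 30 min later.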
Rab9 prom act: activators of Rab9 promoter | Potency, µM (highest dose often 9.22 µM), without a hit: at the top dose activation, negative = inhibition, most hits filed as activators | hit rate 2.8% among 320,000 | Huh7 Rab9 promoter-luciferase reporter, luminescence, 24 h; note: % of control where 0% means no effect; nearly all actives have a fitted effect of over 60% in size
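Huh7 reporter line, Rab9 promoter upstream of luciferase. Compound exposure 24 h at 37 °C in reduced-serum medium with 10% FBS. Read-out: luminescence.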
ELG1 genotoxic: inducers of genotoxicity in HEK293T ELG1-luciferase cells | HEK293T ELG1-luciferase reporter, luminescence, 16 h | Potency, µM (titrated, usually from 46 µM), for inactives: top-dose activity change, positive = activation, most hits filed as activators | hit rate 1.3% among 330,000 | AID 504466; note: % of control where 0% means no effect; nearly all actives have a fitted effect of over 60% in size
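Genotoxicity was scored as increased ELG1-luciferase reporter signal, measured by ONE-Glo luminescence (30 min, room temperature). Compound or vehicle exposure of the HEK293T reporter cells lasted 16 hr at 37°C.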
* = called active by the depositor; ? = inconclusive; · = not tested or not shown; [ ] = another dose, or the depositor's remark. Sampled rows, rich in hits. Any-hit rate of the full collection: about 9.3%. Calls come from the whole dose curve; as a rule, active = well fitted curve in the direction sought with a large enough effect; inconclusive = small, poorly fitted or top-dose-only effect, or another doubt; inactive = no such curve, though single readings can be large; an effect the other way counts as inactive or inconclusive. Potency is the fitted concentration of half-maximal effect.

SMILES	SMN2 splice enh	NPC1 promoter act	FLuc modulator	ELG1 repair inh	Rab9 prom act	ELG1 genotoxic
COc1ccc(NC(=O)CSc2nnc(-c3nonc3NC(C)=O)n2-c2ccccc2)cc1	·	·	-3.8%	·	·	·
COc1cc(OC)c(NS(=O)(=O)c2c(C)[nH]c(=O)[nH]c2=O)cc1Cl	·	-2.8%	4.4%	-10.6%	8.3%	-0.7%
O=C(N/N=C/c1ccccn1)c1cc(-c2ccc(Br)cc2)nc2ccccc12	·	-4.0%	5.36µM*	?	-2.6%	?
COc1ccc(F)cc1NC(=O)C1CCN(c2nc(-c3ccc(OC)c(OC)c3)no2)CC1	-10.5%	·	1.7%	·	·	·
O=C(Cn1c(=O)nc(-c2ccccc2)c2ccccc21)Nc1cccc(C(F)(F)F)c1	·	·	-4.5%	·	·	·
O=c1oc(-c2ccc([N+](=O)[O-])cc2)nc2ccc(O)cc12	-7.2%	-3.7%	15.1µM*	4.9%	?	-3.7%
COc1ccc(-c2nnc(NC(=O)c3c(OC)cccc3OC)s2)cc1	·	3.8%	?	-11.9%	3.0%	-1.6%
COc1ccc(-c2ccc(-c3noc(-c4cccc(OC)c4)n3)c(OC)n2)cc1	-45.8%	-2.2%	7.57µM*	11.9%	9.7%	2.5%
CCOc1ccc(-c2ccc(NS(=O)(=O)c3cc(C)ccc3OC)cc2)nn1	·	·	0.0%	·	·	·
CCOC(=O)c1ccc(NC2(c3ccccc3)C(=O)c3ccccc3C2=O)cc1	·	·	-9.4%	·	·	·
NC(=O)c1c(NC(=O)c2ccc(N3C(=O)CCC3=O)cc2)sc2c1CCCC2	·	1.0%	10.7µM*	-6.0%	-3.3%	7.6%
Cc1ccc(CCNC(=O)c2sc3ncccc3c2-n2cccc2)cc1	·	·	-15.0%	·	·	·
COC(=O)C(C(=O)OC)[C@@H](NC(=O)OCc1ccccc1)c1ccccc1	8.0%	·	·	·	·	·
Cc1ccc(OCC(=O)Nc2cccc(S(=O)(=O)NC3=NCCCCC3)c2)cc1C	·	-0.3%	15.1µM*	2.3%	-0.7%	-4.9%
O=C(c1ccc(Cl)cc1)c1cnc2ccccn12	8.5%	3.16µM*	9.53µM*	?	2.51µM*	11.6µM*
COc1ccccc1C(=O)Nc1cccc(OCc2cc(=O)n3ccccc3n2)c1	·	·	7.57µM*	·	·	·
N/C(=N\OC(=O)c1ccc(Cl)cc1Cl)c1ccncc1	·	1.58µM*	1.9µM*	?	1.78µM*	9.2µM*
CN(C)C(=O)c1ccc(NC(=O)COC(=O)/C=C/c2cccs2)cc1	·	4.1%	1.9%	14.2%	0.2%	-2.4%
Cc1cccc(-c2noc(CSc3ccccc3)n2)c1	?	2.51µM*	9.53µM*	?	3.55µM*	?
COCCNC(=O)c1ccc2c(c1)CCN2S(C)(=O)=O	-10.8%	-0.4%	3.2%	11.7%	0.0%	2.3%
O=C(Nc1ccccc1)Nc1ccc2nnsc2c1	·	?	7.57µM*	?	3.98µM*	6.0%
CC1(c2ccc(OC(F)F)cc2)NC(=O)N(CC(=O)Nc2ccc(Cl)cc2F)C1=O (configuration not stated)	·	-0.7%	4.5%	14.2%	-0.8%	9.7%
Cc1cc(NC(=O)c2nn(C)c(C)c2[N+](=O)[O-])no1	-20.7%	-5.3%	4.7%	1.9%	-0.4%	1.8%
CC1CCCN(C(=O)CSc2nnc3n(C4CCCC4)c(=O)c4ccccc4n23)C1 (configuration not stated)	57.6%	0.1%	-1.4%	9.2µM*	4.0%	-20.5%
COc1cc(NC(=O)COC(=O)c2[nH]c(C)c(C(C)=O)c2C)cc(OC)c1	·	·	·	7.3µM*	·	-2.0%
SMILES	SMN2 splice enh	NPC1 promoter act	FLuc modulator	ELG1 repair inh	Rab9 prom act	ELG1 genotoxic
O=C(Nc1ncc(Cc2ccccc2Cl)s1)c1ccc(-c2cccc([N+](=O)[O-])c2)o1	·	-4.4%	-0.8%	13µM*	-9.1%	-4.5%
COC(=O)[C@H](Cc1ccccc1)NC(=O)O[C@@H]1C(=O)c2cc(OC)ccc2O[C@H]1c1ccc(OC)c(Br)c1	0.8%	0.3%	-9.4%	2.91µM*	-3.0%	0.6%
Cc1ccc(-c2cc(C(=O)Nc3ccc(S(=O)(=O)Nc4cc(C)on4)cc3)c3ccccc3n2)c(C)c1	2.5%	-0.8%	-12.9%	12.5%	3.9%	-1.5%
Cn1c2ccc(F)cc2c2nnc(SCC(=O)Nc3cccc(O)c3)nc21	·	4.0%	9.53µM*	-6.8%	1.4%	12.1%
O=C(NC(=S)Nc1ccccn1)c1ccc([N+](=O)[O-])cc1	2.82µM*	2µM*	5.36µM*	?	1µM*	?
CCN(CC(=O)NCc1ccc(F)cc1)Cc1cc(=O)n2ccsc2n1	0.3%	1.0%	-1.5%	3.9%	5.5%	4.4%
CCc1cc(C(=O)Nc2ccc(OC)nc2)sc1C	·	12.6%	21.3µM*	?	-34.0%	9.3%
CCOc1ccc(OCC(=O)Nc2ccc(S(=O)(=O)Nc3cc(C)on3)cc2)cc1	3.2%	·	?	·	·	·
O=C(c1ccc2c(c1)OCCO2)N(Cc1cccnc1)c1nc2ccc(F)cc2s1	·	·	16.9µM*	·	·	·
Cc1ccc(C(=O)/C=C/c2ccco2)c(O)c1	14.9%	-2.1%	9.53µM*	?	0.1%	?
Cc1onc(-c2ccccc2)c1C(=O)Nc1nc(-c2cc(F)ccc2F)cs1	10.9%	-2.7%	?	?	-1.6%	?
O=C(N/N=C/c1cc(Cl)c(O)c(Cl)c1)c1cc2c(ccc3ccccc32)o1	·	9.7%	2.13µM*	0.0%	12.3%	-6.5%
O=C1Cc2cc(S(=O)(=O)Nc3cccc([N+](=O)[O-])c3)cc3c2N1CCC3	·	-5.0%	0.4%	10.5%	0.1%	-1.3%
Cc1cc(C)c(C2=CC(=O)C[C@H](c3ccc4c(c3)OCO4)C2)c(C)c1	·	-0.9%	2.9%	?	-3.0%	-3.6%
O=C(c1cc(-c2cccs2)nc2ccccc12)N1CCN(S(=O)(=O)c2cccc(F)c2)CC1	-9.7%	-2.5%	?	?	0.2%	-21.8%
O=C(COc1ccc(F)cc1)Nc1ccccc1C(=O)OCc1cc(=O)n2nc(C3CC3)sc2n1	·	·	4.1%	·	·	·
CCCNC(=O)c1n[nH]c2c1CC(C(C)(C)CC)CC2 (configuration not stated)	·	-1.4%	?	25.4%	3.0%	-1.9%
COc1nc(-c2ccccc2)ccc1-c1noc(-c2ccccc2F)n1	28.6%	?	5.36µM*	?	?	?
CC(C)Cc1nnc(NC(=O)CSc2nc(-c3ccccc3)cc(=O)[nH]2)s1	·	0.3%	12µM*	?	3.7%	-2.7%
Cc1nc2c(-c3ccc(F)cc3)c(C)nn2c(C)c1CCC(=O)NCc1cccc(Cl)c1	-7.3%	·	0.6%	·	·	·
Cc1cc(Br)ccc1SCC(=O)NNC(=O)c1ccco1	·	-0.7%	·	14.7%	-8.4%	-0.5%
Cc1ccc(N2C(=O)c3n[nH]c(C)c3C2c2ccccc2Cl)cc1 (configuration not stated)	10.6%	·	-14.6%	·	·	·
